# The campaign covered roughly 4,800 compounds. About 420 (8.8%) showed an effect of 50% or more. Many of the other results were omitted from the sample, so strong results are more common in it than they were.
# System: Plasmodium falciparum
# Assay: Confirmatory screen in NF54 nanoGlo assay, in single point, at 2uM, 72h
# Type: functional, Erythrocyte
# Conditions: timepoint 72 hour
row,Structure (SMILES),% Inhibition [%]
1,Cc1cc(-c2ccccc2)nc2sc(-c3ccccc3)c([O-])[n+]12,-2
2,COc1ccc2c(c1)/C(=C1/SC(C(C)=O)=C(c3ccccc3)S1)C(=S)C(C)(C)N2C(=O)Nc1ccc(Cl)c(Cl)c1,-7
3,Clc1cc(CN2CC[C@@]3(CCCOC3)C2)ccc1OCCN1CCOCC1,0
4,Cc1cc(Cn2cc(C(c3ccccc3)c3ccccc3)nn2)no1,-3
5,CC(C(=O)Nc1nccs1)N1CCCC(c2ccn[nH]2)C1 (stereo not drawn),50
6,O=c1cc2n(c(=O)[nH]1)CC(c1ccccc1)=NN2,4
7,CCN(C(=O)CN1C(=O)C(c2ccccc2)=NC12CCC(C)CC2)c1ccccc1 (stereo not drawn),-9
8,COCC[C@](C)(O)CNC(=O)Nc1ccccc1,1
9,CCC1=NN2C(=NC(C(=O)O)=C[C@H]2c2ccc(O)cc2)N1,-7
10,Cc1noc([C@H](C)S(=O)(=O)Cc2cc(C)on2)n1,0
11,CCOC1CC(NC2CC(c3ccc(F)cc3)C2)C12CCC2 (stereo not drawn),67
12,CS(=O)(=O)N(CCCC(=O)NCc1ccc2c(c1)OCO2)c1ccc(F)cc1,-2
13,Cc1nn(C)cc1-c1nn(-c2nc(C3CC3)cc(C(F)(F)F)n2)c(-c2cn(C)nc2C)c1C,16
14,COc1cccc(CNCCCn2ccnc2)c1OCc1ccc(F)cc1,6
15,COc1ccccc1CNC(=O)c1nnn(-c2ccc3noc(-c4ccc(Cl)cc4)c3c2)c1C,-1
16,Clc1ccccc1-c1c[nH]c([C@@H]2CCCN2)n1,5
17,Cc1cc(-n2c(C)cc(C(=O)Cn3c(C(F)(F)F)ccc(C(N)=O)c3=O)c2C)no1,25
18,Cc1ccc(C(=O)N2CC(n3cnnc3C)C2)cc1F,-19
19,Cc1ccc(NC(=O)c2cc[nH]n2)c(C)c1,-18
20,Cc1ccc(Cc2nc(N3CCCN(C(=O)CCc4ccccc4)CC3)c3cnn(-c4ccccc4)c3n2)cc1,1
21,Cc1nc(-c2ccc(N3CCC(NCCCn4ccnc4)CC3)cc2)cs1,12

row,Structure (SMILES),% Inhibition [%]
1,Cn1n[n+](CCCCC(Cl)(Cl)Cl)c2ccccc21,53
2,N#Cc1c(NC(=O)CN2CCC[C@@H]2CO)sc2c1CCCCC2,1
3,Cc1ccc(C(=O)N2CC(C)CC(C)C2)cc1NCc1ncc[nH]1 (stereo not drawn),8
4,CC1(C)CCC[C@@H]1NS(=O)(=O)c1ccc(C(=O)N2CCOCC2)cc1,4
5,COC[C@@H](C)CNc1nc(C)cc(C)n1,-3
6,c1ccc(CCNc2nc(-c3ccccn3)cs2)cc1,12
7,O=C(C[C@@]1(O)C(=O)N(Cc2ccc(Cl)cc2Cl)c2ccccc21)c1ccccn1,-10
8,CCOC(=O)N1CCC(NC(=O)c2cn[nH]c2-c2ccc(OCC)c(Cl)c2)CC1,2
9,Cc1cnc(CNC(=O)Nc2nnc3ccccn23)s1,-13
10,CC1CCN(C[C@H]2CCCCCN2C(=O)NCCc2ccccc2)CC1,34
11,O=C(Nc1nc2ccccc2[nH]1)C1CCN(c2cc3c(nn2)CCC3)CC1,5
12,O=C(c1cnc(Nc2nc3ccccc3o2)nc1)N1CCN(c2ccccc2)CC1,0
13,O=C(N[C@H](c1ccccc1)C1CC1)N1CCN(S(=O)(=O)c2cccc(F)c2)CC1,4
14,Cc1cccc(NC(=O)N2CCCCCC2)n1,1
15,COc1ccc(-c2nn3c(Cc4ccccn4)nnc3s2)cc1OC,4
16,CCCC[C@H](CC)C(=O)Nc1cc(C)ccn1,0
17,CC(C)CCNC(=O)c1cnn2c3c(cnc12)CCCC3,-6
18,CN(C)C(=O)NCCc1ncc(C(F)(F)F)cc1Cl,-5
19,O=C(Nc1cccc(C(F)(F)F)c1)C(Oc1ccccc1)Oc1ccccc1,-20
20,O=C(Nc1ccc(-c2nc3cnccc3o2)c(Cl)c1)c1sc2ccccc2c1Cl,-5
21,CC1C=CC2C(=O)N(CC(F)(F)F)C(=O)C2C1C(=O)N1CCC(Cc2ccccc2)CC1 (stereo not drawn),-3

row,Structure (SMILES),% Inhibition [%]
1,CN(C(=O)NC1CCCC1)c1nc2c(s1)CN(Cc1ccccc1)C2=O,-12
2,COc1ccc(-c2cc(C(=O)N[C@H]3CCN(c4ccc(=O)[nH]n4)C3)c(C)n2C)cc1,69
3,O=C(c1cncc(Br)c1)N1CC[C@H](c2nc(C3CCOCC3)no2)C1,-2
4,Cc1cc(-c2ccco2)cc(Cl)c1N,-1
5,CC1CC(C)CC2(C1)NC(=O)N(CCC1OCCO1)C2=O (stereo not drawn),-1
6,Clc1ccc(COc2ccc(Cl)cc2CNCCCn2ccnc2)c(Cl)c1,95
7,CCNC(=O)C(=O)NCc1ccc(OC)cc1,-17
8,CC1(C)Oc2cc(S(=O)(=O)NC3CCCCC3)ccc2NC1=O,-14
9,O=C(Nc1ccccc1)c1cccc(CN2CCN3CCOC[C@@H]3C2)c1,-5
10,CC(c1ccccc1)N1C(=O)c2ccccc2C1c1c[nH]c2ccccc12 (stereo not drawn),23
11,c1ccc(Nc2nc(-c3ccccc3)cc(-c3ccccc3)n2)cc1,3
12,CN(C)/C=C/c1cc(C#N)c(C#N)cc1Br,-4
13,Oc1ccc([C@@H](c2cn(-c3nc(-c4ccc(Cl)cc4)cs3)nc2-c2ccccc2)c2c(-c3ccccc3)nn(-c3nc(-c4ccc(Cl)cc4)cs3)c2O)cc1,6
14,COc1cc(-c2nc3ccccc3s2)ccc1OCc1cccc2ccccc12,-7
15,O=C(Cn1c(Cc2ccc(Cl)cc2)nc2ccccc21)Nc1ccccc1,14
16,COc1cc(C)c2[nH]c3c(c(=O)c2c1)CN(CC(=O)Nc1ccc(F)c(C)c1)CC3,14
17,C#CCOCC(O)CN(Cc1c(-c2ccccc2)noc1N1CCC(C)CC1)CC1CCCO1 (stereo not drawn),-17
18,Cc1ccc(S(=O)(=O)Nc2c(S(=O)(=O)c3ccc(C)cc3)c3nc4ccccc4nc3n2C[C@H]2CCCO2)cc1,52
19,Cc1cc2nnc(-c3nc4ccccc4[nH]3)c(N)n2n1,-10
20,CCCOc1cccc2c(NC3CCN(CCOC)CC3)ccnc12,22
21,O=C(NCc1cccnc1)c1cnn2c3c(cnc12)CCCC3,-4

# From ChEMBL document CHEMBL4888484, “Replenishing the malaria drug discovery pipeline: Screening and hit evaluation of the MMV Hit Generation Library 1 (HGL1) against asexual blood stage Plasmodium falciparum ,using a nano luciferase reporter read-out” (2022)
